Activity calls are given as the source filed them. No rule for the calls is given here.
Target: Estrogen receptor (Homo sapiens) (UniProt P03372)
Test: displacement of fluorescent estrogen from ERalpha – cell-based, Cos7 ERalpha-GFP, flow cytometry, primary screen (AID 1211);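 also: 0% = DMSO vehicle wells and 100% = no E2-Alexa633 signal left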
Settings: fluorescent ligand competition, stronger effect = higher value

Estrogen receptor (Homo sapiens), sequence (P03372 whole entry, looked up): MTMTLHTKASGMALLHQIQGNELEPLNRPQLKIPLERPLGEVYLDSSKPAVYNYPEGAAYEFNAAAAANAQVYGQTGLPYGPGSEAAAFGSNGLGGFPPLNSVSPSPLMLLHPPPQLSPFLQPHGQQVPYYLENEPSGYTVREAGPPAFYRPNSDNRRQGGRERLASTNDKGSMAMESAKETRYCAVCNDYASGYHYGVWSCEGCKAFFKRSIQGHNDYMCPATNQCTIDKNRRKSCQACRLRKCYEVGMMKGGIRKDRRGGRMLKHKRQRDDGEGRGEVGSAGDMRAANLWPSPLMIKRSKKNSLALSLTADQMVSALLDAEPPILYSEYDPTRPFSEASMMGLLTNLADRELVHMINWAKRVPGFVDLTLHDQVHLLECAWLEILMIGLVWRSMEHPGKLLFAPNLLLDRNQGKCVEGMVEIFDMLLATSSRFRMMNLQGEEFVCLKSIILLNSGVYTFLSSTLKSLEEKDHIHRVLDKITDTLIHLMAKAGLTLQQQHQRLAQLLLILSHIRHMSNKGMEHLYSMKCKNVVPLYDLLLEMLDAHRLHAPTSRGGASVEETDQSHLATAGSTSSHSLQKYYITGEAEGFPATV

SMILES	inhibition of ligand binding (at 10 µM)	inhibition of ligand binding (binding inhibition, at 0.1 µM) [%]
Oc1ccc(-c2cn3c(n2)SCC3)cc1	37% (inactive)	22
CN(C)C(=O)c1ccc2c(c1)C1C3CCC(C3)C1C(c1ccccc1)N2 (centres undefined)	0% (inactive)	24
CCOC(=O)C1CCCN(C(=O)c2cc3ncc(Br)cn3n2)C1 (centres undefined)	3% (inactive)	41
CCOc1ccc2nc(NC(=O)CCC(=O)c3cccs3)sc2c1	13% (inactive)	17
COc1cc(C(=O)Nc2nnc(-c3sccc3C)s2)cc(OC)c1OC	2% (active)	75
CCC(=O)Oc1ccc(/C(CC)=C(\CC)c2ccc(OC(=O)CC)cc2)cc1	77% (active)	86
Cn1c(SCC(=O)Nc2sccc2C#N)nnc1-c1ccccc1	17% (inactive)	24
Oc1ccc(-c2nc3ccc4ccccc4c3c3c2CCC3)cc1O	41% (inactive)	44
O=C(O)C1Nc2c(O)cc(Cl)c([N+](=O)[O-])c2C2C=CCC12 (centres undefined)	50% (inactive)	20
O=C(Nc1nc(-c2nc3ccccc3s2)cs1)C1COc2ccccc2O1 (centres undefined)	33% (inactive)	11
C/C(N)=C(/C#N)C(=O)CSc1nnnn1-c1ccc(C)cc1	9% (inactive)	14
Cc1cc(-c2ccccc2)nc2cc(C(N)=O)nn12	42% (inactive)	5
Cc1ccc(NC(=O)CN2C(=O)S/C(=C/c3ccc(-c4cc(C(=O)O)ccc4C)o3)C2=O)cc1C	50% (inactive)	39
CCn1c(SCC(=O)c2ccc(O)c(O)c2)nnc1-c1ccccc1OC	54% (inactive)	16
COc1ccc(NC(=O)C(c2ccccc2)N(C)C(=O)c2ccc(=O)[nH]c2)cc1 (centres undefined)	49% (active)	86
O=C(COC(=O)CN1C(=O)c2ccccc2C1=O)Nc1ncc(Cl)cc1Cl	7% (inactive)	14
CC1(C)CC(=O)c2c(oc3cc(O)c(O)cc23)C1	20% (inactive)	54
Cc1ccc2nc(/C(C#N)=C\c3ccc(N4CCCCC4)c([N+](=O)[O-])c3)[nH]c2c1	55% (inactive)	25
Oc1ccccc1-c1nnc(SCCN2CCOCC2)n1Cc1ccccc1	32% (inactive)	44
Oc1ccc(-c2cn3cc(C(F)(F)F)ccc3n2)cc1	29% (inactive)	7
Cc1cc(C)cc(OCC(=O)Nc2ccc(N3CCCC3)cc2)c1	80% (active)	17

SMILES	inhibition of ligand binding (at 10 µM)	inhibition of ligand binding (binding inhibition, at 0.1 µM) [%]
CC(O)C1CCC2C3CC[C@H]4CC(O)CCC4(C)C3CC3(OCCO3)C12C (some centres undefined)	33% (inactive)	1
Cc1ccc2c(Cl)cc(Cl)c(OCC(=O)NCc3ccco3)c2n1	21% (inactive)	18
COc1ccc(Cc2nnc(NC(=O)Cc3cccs3)s2)cc1	47% (inactive)	47
COC(=O)C1=C(O)/C(=C\c2ccc(CNC(=O)C(=O)Nc3ccc(C)c(C)c3)o2)N=C1C	32% (inactive)	31
CCOc1ccc(C2C3=C(Nc4nc(N)[nH]c(=O)c42)c2ccccc2C3=O)cc1 (centres undefined)	50% (inactive)	26
O=C(Oc1ccc(-c2cnc3ccccc3n2)cc1)c1ccc(Br)o1	58% (inactive)	1
Nc1ccc(-n2cnc3cc([N+](=O)[O-])ccc32)cc1	41% (active)	66
O=C(Nc1sc2c(c1C(=O)O)CCC2)c1ccccc1	15% (inactive)	61
CC(=O)Nc1nonc1-c1nc2ccccc2n1N(C(C)=O)C(C)=O	44% (inactive)	59
Cc1noc(C)c1S(=O)(=O)N(CC(=O)O)c1ccc2c(c1)OCO2	0% (inactive)	3
CCCCOC(=O)c1c(C)oc2ccc(NS(=O)(=O)c3ccc4c5c(cccc35)C(=O)N4)cc12	66% (active)	51
C=CCn1c(COc2cccc(C)c2)nnc1SCC(=O)NC(=O)NCc1ccco1	9% (inactive)	31
O=C1c2ccccc2NC(c2ccc(O)cc2)N1/N=C/c1ccc(O)cc1 (centres undefined)	32% (inactive)	65
Cc1cc(-c2nn3c(-c4ccccc4)nnc3s2)c2ccccc2n1	23% (inactive)	24
Cc1cccc(N2CCN(C(=O)c3cc4c(=O)n(C)c5ccccc5c4n3C)CC2)c1C	55% (inactive)	11
O=C(Cc1cccs1)Nc1ccc(-c2nnn(CC(=O)N3CCOCC3)n2)cc1	15% (inactive)	55
Cc1cc(O)ccc1C1(c2ccc(O)cc2C)OC(=O)c2ccccc21	28% (inactive)	64
O=C(CSc1nnc(-c2ccc(OC(F)F)cc2)o1)NC(=O)NCc1ccco1	34% (inactive)	26
O=C(c1cc2sccc2n1Cc1ccccc1)N1CCc2ccccc21	45% (inactive)	20
Oc1ccccc1C1=Nc2ccccc2N=C(c2cccs2)C1	1% (inactive)	54
Cc1nnc(N/N=C/c2ccc(O)c([N+](=O)[O-])c2)[nH]c1=O	32% (inactive)	20
